# High-throughput results: PubChem BioAssay, National Center for Advancing Translational Sciences (NCATS)
# DT40 TDP1 no CPT: qHTS for Inhibitors of human tyrosyl-DNA phosphodiesterase 1 (TDP1): qHTS in cells in absence of CPT; hit rate 15% among 420,000; AID 686978, 2013; Potency, µM (series often up to 46.2 µM), for the others: at the highest dose activity change, negative = growth inhibition, actives largely listed as inhibitors; DT40 Tdp1-/- hTDP1 cells, no CPT, ATP luminescence, 48 h; further: potency means the concentration at half of the fitted maximal effect; nearly all actives have a fitted effect of over 55% in size
#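 Luminescent ATP content (CellTiter-Glo) served as the growth readout. Knockout chicken DT40 cells expressing human TDP1 were exposed to compounds without camptothecin for a minimum 48 hr at 37 °C.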
# DT40 TDP1 CPT: qHTS for Inhibitors of human tyrosyl-DNA phosphodiesterase 1 (TDP1): qHTS in cells in presence of CPT. chicken DT40 Tdp1-/-;hTDP1 cells + 20 nM CPT, ATP luminescence, 48 h. Potency, µM (series often up to 46.2 µM), for inactives: top-dose activity change, negative = growth inhibition, most hits filed as inhibitors. AID 686979, 2013. hit rate 12% among 420,000; further: potency means the concentration at half of the fitted maximal effect; nearly all actives have a fitted effect of over 55% in size
#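 Cell growth measured by CellTiter-Glo luminescence after a minimum 48 h, 37 C compound exposure with 20 nM CPT in Tdp1-knockout DT40 cells stably expressing hTDP1, seeded 400/well; qHTS titration format.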
# HT1080NT lethal: qHTS for induction of synthetic lethality in tumor cells producing 2HG: qHTS for the HT-1080-NT fibrosarcoma cell line; Potency, µM (series often up to 46.1 µM), without a hit: at the highest dose activity, negative = less viability, actives largely listed as cytotoxic; HT-1080-NT fibrosarcoma viability, CellTiter-Glo ATP luminescence, 48 h; hit rate 1.6% among 360,000;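 further: NT is the 2HG producing partner of a matched IDH1 knockdown line; potency means the concentration at half of the fitted maximal effect; 0% = DMSO-treated cells and -100% = media-only wells without cells; nearly all actives have a fitted effect of over 55% in size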
#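 HT-1080-NT fibrosarcoma cells (2HG-overproducing), 750 cells/well in RPMI with 5% FBS, dosed after 2 h and incubated 48 h at 37C. CellTiter-Glo luminescence normalized to DMSO and no-cell wells; concentration-response curves fitted and classed.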
# IL1B secr inh: qHTS for Inhibitors of Inflammasome Signaling: IL-1-beta AlphaLISA Primary Screen | THP-1 LPS/ATP IL-1B secretion, AlphaLISA, 16 h; active compounds read low | activity change, % at 57.5 µM | hit rate 4.7% among 360,000 | AID 743279, 2014; in the data active means activity change below about -50%; inconclusive means mostly about -30% to -49%
#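 Secreted IL-1B measured by AlphaLISA bead assay after 16 h compound exposure of THP-1 cells; compounds (final up to 57.5 uM) added 1 h before LPS (250 ng/mL) and ATP (1.25 mM) stimulation; lower signal means less secretion.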
# HT1080 IDH1KD tx: qHTS for induction of synthetic lethality in tumor cells producing 2HG: qHTS for the HT-1080-IDH1KD cell line; HT-1080 IDH1 knockdown viability, ATP luminescence, 48 h; Potency, µM (doses to about 46.1 µM), for the others: at the top dose activity, negative = toxicity, most hits filed as cytotoxic; hit rate 2% among 360,000;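 further: potency means the concentration at half of the fitted maximal effect; 0% = DMSO wells and -100% = cell-free medium wells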
#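 Assay cells: HT-1080 with IDH1 knockdown, 750 per well, RPMI/5% FBS. Exposure: 48 h at 37 °C following 2 h pre-incubation. Read: CellTiter-Glo luminescence; fitted concentration-response, curve class assigned.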
# ELG1 repair inh: qHTS screen for small molecules that inhibit ELG1-dependent DNA repair in human embryonic kidney (HEK293T) cells expressing luciferase-tagged ELG1; AID 504467, 2011; Potency, µM (titrated, usually from 46.1 µM), inactives show top-dose activity change, negative = inhibition, most hits filed as inhibitors; hit rate 2.3% among 330,000; HEK293T ELG1-luciferase reporter, luminescence, 16 h; DNA damage induced by 5-fluorouridine; further: potency means the concentration at half of the fitted maximal effect; nearly all actives have a fitted effect of over 55% in size
#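 Luminescence from the luciferase reporter, measured 30 min after ONE-Glo reagent at room temperature, was the read-out. Beforehand, 2,000 cells per well were exposed for 16 hr at 37 °C to 5-fluorouridine together with compound or vehicle.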
# * hit, by the source's call; i = inactive; ? = inconclusive; · = no result given; [ ] = remark or other dose. In the library only some 19% were active in any assay of this set; here they are far more common. Unless noted, the call rests on the fitted dose curve; in most records, active means well fitted curve in the direction sought with a large enough effect; inconclusive means small, poorly fitted or top-dose-only effect, or another doubt; inactive means no such curve, though single readings can be large; an effect the other way counts as inactive or inconclusive. Unless noted, on the % scale 0 is the no-effect control and ±100 the full control effect.
SMILES,DT40 TDP1 no CPT,DT40 TDP1 CPT,HT1080NT lethal,IL1B secr inh,HT1080 IDH1KD tx,ELG1 repair inh
CCCCN(C=O)c1c(CC)nc2c(OCc3ccc(Cl)cc3Cl)cccn12,9.2µM*,21µM*,?,-19,?,·
CCCCCN(C(=O)CCC(=O)OCCOc1ccccc1)c1c(N)n(CCCC)c(=O)[nH]c1=O,-6%,6%,1%,-1,-1%,14%
CC(=O)c1ccc(NC(=O)CCc2c(C)nn(-c3ccc4nnc(C)n4n3)c2C)cc1,-13%,1%,·,·,·,·
CC1(C(=O)NCc2ccncc2)Cc2c(-c3cccc(C(F)(F)F)c3)ccnc2O1 (stereo unspecified),?,?,2%,18,0%,·
O=C1CC(SCCO)C(=O)N1c1ccccc1 (stereo unspecified),-12%,-7%,2%[9.24 µM],-3,-17%,-21%
COC(=O)c1ccc2c(c1)N(Cc1ccccc1)C(=O)c1ccccc1S2(=O)=O,?,16µM*,·,·,·,·
CN(C)S(=O)(=O)c1ccc(-c2csc(N/N=C/c3ccc(O)cc3)n2)cc1,0.65µM*,0.92µM*,9.2µM*,-103*,4.1µM*,?
O=[N+]([O-])c1cc(-n2cccc2)ccc1N1CCOCC1,?,5%,8%,-14,13%,21%
COc1ccc(CCNC(=O)/C=C/c2ccco2)cc1,?,16µM*,-3%,-26,1%,6%
CN1CCN(c2ccc(Cl)cc2NC(=O)c2ccc(S(=O)(=O)N(C)C)cc2)CC1,?,18µM*,-14%,?,-13%,9%
Cc1ccc(-n2ncc(C(=O)NCCCN3CCCCC3)c2C2CCN(C(=O)OC(C)(C)C)CC2)cc1,-29%,?,·,·,·,·
Cc1cccc(C(=O)c2cnc3ccccc3c2-c2ccccc2)c1,26µM*,15µM*,-1%,-19,-1%,?
CCc1nnc(NC(=O)/C=C/c2cccs2)s1,-24%,-30%,?,-5,14%,?
COc1ccc(Cc2nnc(NC(=O)Nc3ccccc3F)s2)cc1OC,?,?,-29%,67,?,-37%
CN(C)S(=O)(=O)c1ccc(Cl)c(NC(=O)COC(=O)/C=C/c2ccc3ccccc3n2)c1,-1%,3%,-2%,9,-1%,-10%
CS(=O)(=O)N(CC(=O)N1CCN(c2cccc(Cl)c2)CC1)C1CCCCC1,?,-28%,-1%,0,-1%,-7%
C/C(CCC(C)C)=N\Nc1cc(C)c2ccccc2n1,7.3µM*,10µM*,-9%,11,-1%,5%
COc1cc(OC)cc(C(=O)N2CCN(C3CCC(C)CC3)CC2)c1 (stereo unspecified),-23%,-17%,-13%,10,-3%,·
COc1ccc(/C=C/C(=O)c2ccc(C)c([N+](=O)[O-])c2)cc1O,13µM*,?,-12%,?,?,?
COc1cc(OC)c(OC)cc1/C=C/c1nc2ccccc2o1,13µM*,?,·,·,·,·
CCOc1ccc(NC(=O)CSc2nnnn2-c2ccc(C(N)=O)cc2)cc1,-20%,-1%,-16%,13,-8%,?
CCN(C(=O)CCS(=O)(=O)c1ccc2c(c1)CCN2C(C)=O)c1cccc(C(F)(F)F)c1,?,-26%,·,·,·,·
O=C(CN1CCOCC1)NN=Cc1ccc([N+](=O)[O-])o1,?,21µM*,-21%,46,?,·
CCOC(=O)[C@]12CCCC=C1N(Cc1cccc3ccccc13)C(=O)[C@H](CC(=O)N1CCN(C(=O)c3ccco3)CC1)C2,?,?,?,-24,-16%,·
Cc1ccc2oc(=O)c3cc(C(=O)NCCCN4CCCCCC4)sc3c2c1,?,?,-23%,?,9%,?
SMILES,DT40 TDP1 no CPT,DT40 TDP1 CPT,HT1080NT lethal,IL1B secr inh,HT1080 IDH1KD tx,ELG1 repair inh
O=C1O/C(=C/c2ccccc2)c2ccccc21,-5%,1%,7%,22,6%,6%
CCCCCCn1c(=O)n2n(c1=O)[C@@H]1CN(S(=O)(=O)c3ccc(C)cc3)C[C@]1(O)[C@@H](OC(=O)Nc1c(C)noc1C)C2,29µM*,?,-1%,-5,-3%,·
Cc1cccn2c(=O)cc(CSc3nnc(NC(=O)COc4ccc(F)cc4)s3)nc12,-6%,5%,·,·,·,·
COc1ccc(CN2C(=O)Cc3c2nc(N)c2c(N)nc(N4CCOCC4)c(C#N)c32)cc1,21µM*,15µM*,-3%,-23,8%,?
O=C(N/N=C/c1cccnc1)c1cc(-c2ccc(Cl)cc2)nc2ccccc12,8.2µM*,?,2%,-11,-7%,·
O=C(c1ccoc1)N1CCCC(N2CCN(c3ccc(F)cc3)CC2)C1 (stereo unspecified),-5%,-14%,9%,0,3%,-7%
Cc1cc(N2CCCCC2)nc2ccc(NC(=O)/C=C/c3ccccc3Cl)cc12,10µM*,13µM*,·,·,·,·
